Screening results (PubChem BioAssay)
In the library only some 12% were active in any assay of this set; here they are far more common.
Sfp inh – Sfp phosphopantetheinyl transferase inhibition; Q9F4F7; Biochemical Sfp PPTase activity, qHTS; Potency, µM, inactives show largest response in the series, negative = inhibition, hits mostly inhibitors; 3.5% of 310,000 active; AID 1490;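 also: the enzyme is Sfp with the accession as filed and its product quenches rhodamine fluorescence; 0% = enzyme reaction without inhibitor and -100% = no enzyme wells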
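Sfp 15 nM + cpd, 15 min RT; start w/ rhodamine-CoA 5 uM, BHQ-2-YbbR 12.5 uM (final); 50 mM Hepes pH 7.6, 10 mM MgCl2, 0.01% NP-40, 0.01% BSA; read 525/598 nm at 0 and 30 min.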
G9a inh – inhibitors of human histone lysine methyltransferase G9a. G9a H3K9 monomethylation, AlphaScreen, 2 h. Potency, µM (doses to about 102 µM), for the others: at the highest dose activity, negative = inhibition, usual class: inhibitors. 8.8% of 350,000 active. AID 504332; also: % is scaled to controls: 0 for no effect and ±100 for the full control effect; nearly all actives have a fitted effect of over 75% in size
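Methyltransferase reactions run at room temperature for 2 h (20 nM enzyme, 500 nM biotin-H3K9 peptide, 20 uM SAM) after a 15 min compound preincubation; product detected by AlphaScreen beads and anti-H3K9me1 antibody.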
PLK1 PBD inh – inhibitors of human PLK1 polo-box domain binding; P53350; Plk1 PBD binding of FITC phosphopeptide, fluorescence polarization; Potency, µM, inactives show max response, negative = inhibition, hits mostly inhibitors; 2.8% of 360,000 active; also: series mostly up to about 57 µM; % is scaled to controls: 0 for no effect and ±100 for the full control effect; nearly all actives have a fitted effect of over 65% in size
Target sequence (P53350 whole entry, looked up, the tested form may be a part): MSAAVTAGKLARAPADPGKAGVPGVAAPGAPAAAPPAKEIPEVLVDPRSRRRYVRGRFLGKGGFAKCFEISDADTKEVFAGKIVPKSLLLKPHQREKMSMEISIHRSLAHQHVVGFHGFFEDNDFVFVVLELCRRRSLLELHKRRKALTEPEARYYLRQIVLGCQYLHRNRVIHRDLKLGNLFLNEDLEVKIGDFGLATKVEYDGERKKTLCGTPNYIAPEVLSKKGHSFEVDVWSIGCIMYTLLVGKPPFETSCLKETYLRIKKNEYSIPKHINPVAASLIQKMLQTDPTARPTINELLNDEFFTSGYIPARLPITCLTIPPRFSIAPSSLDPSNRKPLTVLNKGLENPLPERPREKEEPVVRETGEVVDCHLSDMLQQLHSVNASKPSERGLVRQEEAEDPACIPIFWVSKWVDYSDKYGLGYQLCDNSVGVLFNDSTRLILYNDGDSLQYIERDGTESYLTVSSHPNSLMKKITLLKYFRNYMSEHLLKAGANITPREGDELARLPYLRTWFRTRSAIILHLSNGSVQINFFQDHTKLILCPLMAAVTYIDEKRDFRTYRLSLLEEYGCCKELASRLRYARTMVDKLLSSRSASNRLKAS
HP1b chromo inh – HP1-beta chromodomain-methylated histone interaction inhibition; P83916; AlphaScreen HP1-beta / biotin-H3K9me3 peptide binding; Potency, µM (series often up to 114 µM), for inactives: at the highest dose activity change, negative = inhibition, usual class: inhibitors; 0.56% of 390,000 active; AID 540317; also: nearly all actives have a fitted effect of over 70% in size
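AlphaScreen: HP1-beta (50 nM) preformed 30 min with biotin-H3(1-18)K9me3 peptide (50 nM) in PBS pH 7.4, 0.01% Tween-20. Compound added for 30 min at RT, then streptavidin donor/nickel chelate acceptor beads (10 ug/mL) for 30 min.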
JMJD2A Tudor inh – JMJD2A Tudor domain (human) inhibition; O75164; 4.4% of 390,000 active; Potency, µM (doses to about 114 µM), for inactives: top-dose activity change, negative = inhibition, actives largely listed as inhibitors; AlphaScreen JMJD2A-Tudor / H3K4me3 peptide binding; also: % is scaled to controls: 0 for no effect and ±100 for the full control effect; nearly all actives have a fitted effect of over 50% in size
BAZ2B inh – blocks human BAZ2B; 4.4% of 360,000 active; Potency, µM (titrated, usually from 114 µM), inactives show at the top dose activity change, negative = inhibition, usual class: inhibitors; AlphaScreen BAZ2B-H3K14Ac peptide displacement; also: % is scaled to controls: 0 for no effect and ±100 for the full control effect; nearly all actives have a fitted effect of over 60% in size
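Multi-concentration screen (max 110 uM) measuring displacement of acetylated histone H3 peptide from BAZ2B by AlphaScreen, using 50 nM protein, 50 nM peptide and 10 ug/mL streptavidin donor plus Ni-chelate acceptor beads.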
* = called active by the depositor; ? = inconclusive; · = no result shown; ! = not active in a repeat; [ ] = remark or other dose. Calls follow the shape of the dose curve; as a rule, active = well fitted curve in the direction sought with a large enough effect; inconclusive = small, poorly fitted or top-dose-only effect, or another doubt; inactive = no such curve, though single readings can be large; an effect the other way counts as inactive or inconclusive. Potency is read from the fitted curve at half-maximal effect.

SMILES	Sfp inh	G9a inh	PLK1 PBD inh	HP1b chromo inh	JMJD2A Tudor inh	BAZ2B inh
Cc1ccccc1-c1ccc2ncnc(N3CCOCC3)c2c1	-6%	5%[0.501 µM]	·	·	·	·
Nc1nc(SCC(=O)NCCCO)nc2sc3c(c12)CCC3	19%	-8%	-5%	2%	-8%	-7%
Cc1ccc(OCCN2CCN(C)CC2)c([N+](=O)[O-])c1	?	2.5µM*	-2%	-45%	3.5µM*	50µM*
COc1ccc(NC(=O)N2c3ccccc3C(C)=CC2(C)C)cc1	7%	?	-21%	-16%	-24%[57.1 µM]	-32%
Cc1cc(C)c2cc3c(N)c(C(=O)N4CCOCC4)sc3nc2c1	?	8.9µM*	?	23%	-14%[57.1 µM]	-16%
COc1cc(/C=N/N2CCN(Cc3ccccc3)CC2)cc(OC)c1OC(C)=O	1%	50µM*	-18%	-8%	?	?
O=C(CCCSc1nc2ccccc2s1)Nc1nccs1	-24%	-35%[59 µM]	-6%	37%	16%	2%
COc1ccc(CCN2C(=O)c3oc4cc(C)cc(C)c4c(=O)c3C2c2ccc(F)cc2)cc1OC (centres undefined)	·	0%[59 µM]	·	4%	-29%	-19%
CC(=O)Nc1ccc(S(=O)(=O)Oc2cccc(/C=C3\SC(N)=NC3=O)c2)cc1	-9%	-1%[59 µM]	4.2µM*	-1%	25µM*	-31%
CSc1ncccc1C(=O)Nc1ccc(OC(F)(F)F)cc1	12%	13%	34µM*	20%	11µM*	0%
COC(=O)C1Sc2[nH]c(=O)sc2C2c3ccccc3OC(=O)C12 (centres undefined)	17%	?	-15%	10%	-16%	-7%
COc1cc(-c2nnc(NC(=O)CS(=O)(=O)c3ccc(F)cc3)o2)cc(OC)c1OC	·	-5%	-4%	19%	40µM*	56µM*
O=C(CN(Cc1ccccc1)C(=O)CNS(=O)(=O)c1ccccc1)NCc1ccco1	10%	-11%	-30%	-1%	79µM*	-4%
CCN(CC)CCCn1c2c(c(SCC(=O)Nc3cccc4ccccc34)nc1=O)CCC2	·	40µM*	1%	13%	-17%	12%
O=c1cc(CO)oc(C(Nc2ccccn2)c2ccsc2)c1O (centres undefined)	22µM*	2µM*	·	·	·	?
CO[C@H]1COC(=O)C/C=C\[C@@H](C)[C@H](OC)COC(=O)[C@H]2CCCN2C(=O)C/C=C\[C@@H]1C	4%	·	·	·	·	·
Clc1ccccc1N1CCN(Cc2ccc(Br)o2)CC1	·	·	2%	-11%	25µM*	·
CC1CCN(C(c2ccc(N(C)C)cc2)c2nnnn2C(C)(C)C)CC1 (centres undefined)	20µM*	?	-3%	?	56µM*	50µM*
c1ccc(COc2cccc(CNCc3ccccn3)c2)cc1	?	0%[12.7 µM]	-1%	40%	-27%	?
COc1ccc(NC(=O)CN(C)CC(=O)NCC2CCCCC2)cc1	·	56µM*	0%	17%	?	0%
O=C(Cc1c[nH]c2ccccc12)NCc1ccc(Cl)cc1	7%	-8%[59 µM]	-3%	23%	-14%	-25%
O=C1c2ccccc2C(=O)N1CCc1nc2ccccc2c(=O)n1Cc1ccco1	50µM*	-29%[59 µM]	-1%	30%	2%	0%
O=C1CCC[C@@H]2[C@H](Cc3ccccc3)[C@@H](O)C[C@@H]3CCN1[C@@H]32	·	·	3%	41%	-6%	·
CC(=O)OC[C@@H]1O[C@@H](O/N=C2/C[C@@H](O)[C@@H](O)[C@@H]3[C@@H]4C(=O)N(C[C@@H]5CCCO5)C(=O)[C@H]4CC[C@H]23)[C@H](OC(C)=O)[C@H](OC(C)=O)[C@@H]1OC(C)=O	-8%	·	·	·	·	·
CN1CCc2cc(O)c(O)cc2C(c2ccccc2)C1 (centres undefined)	·	11µM*	-5%	-5%	-24%	-22%
SMILES	Sfp inh	G9a inh	PLK1 PBD inh	HP1b chromo inh	JMJD2A Tudor inh	BAZ2B inh
CCCOc1ccc(-c2nc(=S)[nH][nH]2)cc1	50µM*	·	?	-16%	?	-8%
Cc1cc(C)n(CC(=O)Nc2ccccc2)n1	16%	5%[0.0925 µM]	21µM*	?	?	7%
COc1ccc(N2C(=O)CC(N(CCc3ccccc3)C(=O)c3ccccc3)C2=O)cc1 (centres undefined)	11%	?	-12%	9%	-5%	17%
CCc1nc2ccc(C(=O)NCC3CCCCC3)cn2c1N(CCC(C)C)CCN(C)C	·	·	-3%	·	·	·
COc1cc(C2c3cc4c(cc3OC(N3CCCCC3)C2C)OCO4)cc(OC)c1O (centres undefined)	·	·	0%	18%	-14%	·
Cc1ccc(C(NC(=O)N2CCCC2)C(Cl)Cl)cc1F (centres undefined)	-27%	35µM*	-8%	34%	-12%	-6%
CSCC[C@H](C=O)NC(=O)[C@H](CC(C)C)NC(=O)[C@H](CC(C)C)NC(C)=O	15%	·	·	·	·	·
COc1ccccc1NC(=O)COC(=O)c1ccc2c(c1)OCCO2	·	0%[12.7 µM]	-9%	17%	-15%	-3%
NNC(=S)Nc1ccc(Cl)cc1	0%	?	-14%	-2%	?	-4%
O=C(CCOc1ccccc1)N(Cc1cccnc1)c1nc2ccc(F)cc2s1	·	?	·	13%	-9%	-10%
O=[N+]([O-])c1ccccc1OCCNCc1ccccc1	-20%	7.9µM*	-3%	?	45µM*	?
O=C(CCN1C(=O)c2ccccc2C1=O)Oc1ccc2ccccc2c1	-4%	63%[12.7 µM]	-11%	45%	6%	10%
O=c1cc[nH]c2c1ccc1cccnc12	·	?	3%	56%	-28%	56µM*
Cc1cc(NS(=O)(=O)c2ccc(N)cc2)nc(C)n1	8%	33%[59 µM]	·	·	·	·
CCc1ccccc1OCCCN1CCCC1	-2%	50µM*	1%	-15%	-89%	?
COc1ccc(-n2ncc3c(NCc4ccco4)ncnc32)cc1	-2%	45µM*	-4%	15%	?	?
Cc1cc(C)c(S(C)(=O)=O)c(Oc2ccc(F)cc2)n1	15%	36%	-9%	19%	-5%	-2%[57.1 µM]
O=[N+]([O-])c1ccccc1OCCCN1CCc2ccccc2C1	16%	?	-5%	34%	-20%	-35%
Clc1ccc(SCCOCCN2CCc3ccccc3C2)cc1	4%	12%	5%	156%	16%	-9%
CCC(c1c(C)[nH]oc1=O)c1c(C)[nH]oc1=O	-18%	?	-18%	-4%	25µM*	-97%
CC1=NN(CCC#N)C(=O)/C1=C/c1ccc(N(C)C)cc1	4%	?	-1%	?	-23%	·
